# Screening data deposited in PubChem BioAssay by National Center for Advancing Translational Sciences (NCATS).
# nsP2pro primary: Primary qHTS for inhibitors of NSP2Pro chikungunya virus (CHIKV). 31,000 tested, 1.1% active. Polyprotein P1234 (Chikungunya virus (strain S27-African prototype)), Q8JUX6. AID 1964107, 2024. FRET peptide cleavage, nsP2pro, fluorescence 1 h. Potency, µM (series often up to 24.9 µM), without a hit: at the highest dose activity change, negative = inhibition, usual class: inhibitors; further: nearly all actives have a fitted effect of over 60% in size
#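 Purified recombinant nsP2pro (150 nM final) in 10 mM Tris-HCl pH 8.0 with 0.01% Tween 20 was preincubated 15 min at room temperature with compound (7 concentrations, up to 25 uM). FRET peptide 2 substrate (2.5 uM final) was then added; fluorescence was read after 1 h.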
# nsP2 cell sec: Secondary cell base assay for inhibitors of NSP2Pro Chikungunya virus (CHIKV); cell-based CHIKV nsP2 protease reporter assay; Potency, µM (titrated, usually from 51.1 µM), inactives show at the highest dose activity change, negative = inhibition, actives largely listed as inhibitors; 450 tested, 10% active; shares compounds with nsP2pro primary; further: nearly all actives have a fitted effect of over 70% in size
# CHIKV NSP2 FL: Selectivity profile for inhibitors of NSP2Pro chikungunya virus (CHIKV): Full length NSP2 enzyme counterscreen (CHIKV-NSP2); 410 tested, 39% active; Full-length CHIKV NSP2 protease enzymatic counterscreen; Potency, µM (highest dose often 50.7 µM), without a hit: top-dose activity change, negative = inhibition, actives largely listed as inhibitors; AID 1964101, 2024; shares compounds with nsP2pro primary; further: nearly all actives have a fitted effect of over 65% in size
# Furin counterscr: Selectivity profile for inhibitors of NSP2Pro chikungunya virus (CHIKV): Human furin counterscreen; Potency, µM (titrated, usually from 50.6 µM), for inactives: at the highest dose activity change, negative = inhibition, actives largely listed as inhibitors; 410 tested, 6% active; Recombinant human furin enzymatic counterscreen, fluorogenic substrate; shares compounds with nsP2pro primary
# NS23 peptide cs: Selectivity profile for inhibitors of NSP2Pro chikungunya virus (CHIKV): Endogenous NS2/3 peptide Counterscreen; shares compounds with nsP2pro primary; 410 tested, 34% active; Purified CHIKV nsP2 protease, endogenous NS2/3 peptide cleavage; Potency, µM (doses to about 51 µM), without a hit: at the top dose activity change, negative = inhibition, usual class: inhibitors; further: nearly all actives have a fitted effect of over 55% in size
# Papain cs: Selectivity profile for inhibitors of NSP2Pro chikungunya virus (CHIKV): Papain Counterscreen; shares compounds with nsP2pro primary; purified papain protease activity, enzymatic inhibition; Potency, µM (highest dose often 51 µM), inactives show top-dose activity change, negative = inhibition, usual class: inhibitors; 410 tested, 5% active; AID 1964104, 2024
# nsP2pro conf qHTS: Confirmatory qHTS for inhibitors of NSP2Pro chikungunya virus (CHIKV); Potency, µM (titrated, usually from 25.5 µM), without a hit: top-dose activity change, negative = inhibition, actives largely listed as inhibitors; AID 1964105, 2024; 410 tested, 43% active; CHIKV nsP2 protease enzymatic activity, qHTS; shares compounds with nsP2pro primary; further: nearly all actives have a fitted effect of over 75% in size
# HCV NS3 4A cs: Selectivity profile for inhibitors of NSP2Pro chikungunya virus (CHIKV): NS34A-HCV Counterscreen; HCV NS3/4A protease biochemical counterscreen; shares compounds with nsP2pro primary; Potency, µM (doses to about 50.9 µM), hits mostly inhibitors; 410 tested, 20% active; further: nearly all actives have a fitted effect of over 55% in size
# The depositor's hits bear a star; i = inactive; ? = inconclusive; . = not tested or not shown; [ ] = remark or other dose. Shown is part of a subset that was picked to be rich in hits. The call rests on the fitted dose curve. On the % scale 0 is the no-effect control and ±100 the full control effect; potency means the concentration at half of the fitted maximal effect.
SMILES,nsP2pro primary,nsP2 cell sec,others
CN[C@@H]1[C@@H](O)[C@@H](O[C@@H]2[C@@H](O)[C@H](O[C@H]3O[C@H]([C@@H](C)NC)CC[C@H]3N)[C@@H](N)C[C@H]2N)OC[C@]1(C)O,-3.6%,.,
Cc1ccccc1COC1CN(C(=O)C2CCN(C(=O)C3CC3)CC2)C1,i,.,
COc1ccc(C2CC(=O)c3c(O)cc(OC4OC(CO)C(O)C(O)C4OC4OC(C)C(O)C(O)C4O)cc3O2)cc1O (stereo unspecified),-20.5%,.,
Cn1cc(-c2cc3c(N4CCN(c5ncc([C@@](C)(N)c6ccc(F)cc6)cn5)CC4)ncnn3c2)cn1,11.6%,.,
C/C(=N\N=C(N)N)c1ccc(NC(=O)Nc2ccc(/C(C)=N/N=C(N)N)cc2)cc1,8.81µM*,5.8%,CHIKV NSP2 FL=16.3µM*;Furin counterscr=16.3µM*;NS23 peptide cs=29.1µM*;Papain cs=?;nsP2pro conf qHTS=8.96µM*;HCV NS3 4A cs=18.3µM*
CCOC(=O)c1c(NC(=O)c2nc(SCC)ncc2Cl)sc(C(C)=O)c1C,-5.0%,.,
O=C(Nc1ccc(F)c(C(F)(F)F)c1)Nc1nnc(-c2cccnc2)s1,-0.6%,.,
N#Cc1nc(-c2cccc3ccccc23)oc1NCc1ccccc1,-6.0%,.,
Cc1onc(-c2ccc(F)cc2)c1COc1ccc(C(=O)N2CCS(=O)(=O)CC2)cn1,-11.2%,.,
COc1ccc2cc(C(=O)N3C[C@@H](CO)[C@H](c4ccccn4)C3)[nH]c2c1,-3.3%,.,
Cc1ccc(-c2cc(C(=O)Nc3ccc(C(=O)O)cc3)c3ccccc3n2)cc1C,i,.,
CC(=O)Nc1cccc2c1c(Sc1ccc(Cl)cc1)c(C)n2CC(=O)O,9.88µM*,-17.4%,CHIKV NSP2 FL=0.8%;Furin counterscr=-3.3%;NS23 peptide cs=i;Papain cs=-10.9%;nsP2pro conf qHTS=-11.6%;HCV NS3 4A cs=i
CC(C)C[C@H]1C(=O)N2CCC[C@H]2[C@]2(O)O[C@](NC(=O)[C@@H]3C[C@@H]4c5cccc6[nH]cc(c56)C[C@H]4N(C)C3)(C(C)C)C(=O)N12,-11.7%,.,
Cc1ccc(-c2cc3n(n2)CCCN(C(=O)c2cc(CN4CCOCC4)on2)C3)o1,1µM*,-9.1%,CHIKV NSP2 FL=14.6µM*;Furin counterscr=-7.3%;NS23 peptide cs=?;Papain cs=-5.3%;nsP2pro conf qHTS=7.11µM*;HCV NS3 4A cs=?
O=C(Nc1ccc(Cl)cc1)c1ccc2c(c1)N(Cc1ccccc1)CCS2,-4.6%,.,
O=C(C[C@H](CSc1ccccc1)C(=O)O)c1ccc(-c2ccc(Cl)cc2)cc1,-4.6%,.,
Cc1ccc(S(=O)(=O)c2ncccc2[N+](=O)[O-])cc1,?,3.66µM*,CHIKV NSP2 FL=?;Furin counterscr=-6.0%;NS23 peptide cs=9.19µM*;Papain cs=-5.5%;nsP2pro conf qHTS=7.98µM*;HCV NS3 4A cs=i
c1c[nH]c(CNc2ncnc3ccc(-c4ccoc4)cc23)n1,-0.7%,.,
CC(C)NC(=O)OC[C@H]1C[C@@H]2CCN1C[C@@H]2c1cc(C2CCCC2)nc(-c2ccncc2)n1,5.01µM*,-55.6%,CHIKV NSP2 FL=6.51µM*;Furin counterscr=?;NS23 peptide cs=18.3µM*;Papain cs=-3.9%;nsP2pro conf qHTS=7.98µM*;HCV NS3 4A cs=10.3µM*
O=C(O)CCc1cccc(O[C@@H]2O[C@H](CO)[C@@H](O)[C@H](O)[C@H]2O)c1O,133.2%,.,
O=C(c1ccc(Cl)cc1)N(Cc1ccco1)Cc1ccco1,-8.8%,.,
CCOc1ccc(NC(=O)NCCCN2CCN(c3ccc(OC)cc3)CC2)cc1,-11.5%,.,
